Test results: the emibetuzumab library of Makowski et al. (2022)
The list shows a part of the results. No count for the full screen is at hand.

B1: VH:VL chains; a variant is named by its letters at X, in order (parent)
chain 1: QVQLVQSGAEVKKPGASVKVSCKASGYTFTDYXMHWVRQAPGQGLEWMGXVNPNXXXTTYNQKFEGRVTMTTDTSTSTAYMELRSLRSDDTAVYYCARXNXLDXWGQGTTVTVSS
chain 2: DIQMTQSPSSLSASVGDRVTITCSVSSSVSSIYLHWYQQKPGKAPKLLIYSTSNLASGVPSRFSGSGSGTDFTLTISSLQPEDFATYYCQVYSGYPLTFGGGTKVEIK

Variants of: B1
Test: yeast display scFab, FACS + sequencing
Conditions: with MET
How it was run: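 A heavy-chain CDR mutant scFab library on yeast was enriched magnetically with HGFR-Fc-coated Protein A beads for two rounds and then by FACS after labelling with 1 nM HGFR-Fc and anti-Myc in PBSB with 1% milk for 3 h at room temperature, gating the top 50% antigen-positive cells. Antigen binding was judged positive if a sequence turned up in both antigen-positive deep-sequencing samples and negative if it turned up only in the input.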

Variant	antigen binding call
YATEDDWV	no binding
VETGNAVY	no binding
SEARSDLY	no binding
FAEGSYAF	no binding
VGAEDDVA	no binding
SGETGDSV	no binding
FRGRGSAA	binds
FRGRSSAA	binds
VTGRGDVA	no binding
YREGGSGV	binds
DREEGAGV	no binding
DKEGGSGV	no binding
YREGGAGV	binds
VEKEGDWY	no binding
SAREGDLA	no binding
VEEEGSAD	no binding
VAGTGSAD	no binding
VRAKGSAD	binds
VTAGDSAD	no binding
VRAGGSAD	binds
VARETDVA	no binding
VKTGGSWA	no binding
VKGRGDAA	no binding

Variant	antigen binding call
VKGRGFAA	no binding
VKGRGSWA	binds
DEGRGSWA	no binding
VKGRGAWA	binds
VTRGADGV	no binding
VAGGDFGV	no binding
SKKTGSVD	no binding
SKKRGSWD	binds
FRGKGASD	binds
SKGKGSWD	binds
FRGKGSWD	binds
SAGTGSWD	no binding
VEAGDDWV	no binding
SGRGNDGV	no binding
DTGGDDWF	no binding
DAGGGDAV	no binding
FAGTGSWD	no binding
FKGKGSWD	binds
YAGTGFVD	no binding
YKGKGSWD	binds
FRGTSFGD chain 1 T58I	no binding
FRGKGAWD	binds
FRGTGFVD	binds

Variant	antigen binding call
AAGGNAWS chain 1 G66S	no binding
FRGKGAVD	binds
DGGKGAVD	no binding
DKGGSDVA	no binding
YKGGSSAA	binds
DKGEGAAA	no binding
DKGGSAVV	no binding
YKGRSAAA	binds
FKGGSSAA	no binding
YKGGSAAA	binds
DEGGTDVF	no binding
DGGKNDWV	no binding
DAGGASSS	no binding
YTERNFGV	no binding
FRARSSGF	binds
FRGADSGF chain 1 R98K	no binding
FTARSAGF	no binding
FRGRDFLF	no binding
FRGGGSGF	binds
FRGRGSGF	binds
FRAGGSLF	binds
DRAGDSGF	no binding
DGGKNSVD	no binding

Variant	antigen binding call
VEGGGFSV	no binding
VEAGDDAV	no binding
ATAGSDGV	no binding
DAARGDGA	no binding
VKGRSDVY	no binding
FRGRGALF	binds
FRGRGSLF	binds
FRGRGSVF	binds
FRKRGSVF	binds
ARAAGDVF	no binding
YRGAGSGD	binds
YRGAGSGY	binds
YRGAGSGS	binds
YRGGSSGY	binds
AERRDDGA	no binding
VAGGGAGV	no binding
YAGGDDSA	no binding
VTTKSFGV	no binding
ARGAGYGS	no binding
YRGAGAVS	binds
YAGAGAVY	no binding
YRGAGAGS	binds
YRGAGYGS	no binding

Variant	antigen binding call
YRGAGAVY	binds
YRGAGAWS	binds
DEETNSGA	no binding
AREGDDVA	no binding
YTGTSAVS	no binding
YRGGGSGS	binds
YARRAAVS	no binding
YRGRAAVS	binds
YRGRGFAD	binds
YAAGGFAY	no binding
YKGAAFAD	no binding
YRGRGYAY	binds
YRGRGFAY	binds
YRGGGFAD	binds
VATGDDVA	no binding
SATKTVVV	no binding
VTGEDSGV	no binding
YKGRGFAY	binds
SKGASFAY	no binding
DTGTGDSA	no binding
DAGGGDVV	no binding
VEGGNDGA	no binding
YAGGGDWA	no binding

Variant	antigen binding call
YRKGSSGV	binds
YRKRGSLV	binds
YRKRGSVV	binds
DREEGDVV	no binding
YRKRGDVV	binds
DAGGDDGA	no binding
AARADAVY	no binding
DARETFLD	no binding
SGREGDWD	no binding
YRKRGSGV	binds
YRKGGSGV	binds
YRKRGSLY	binds
VEKGGSGV	no binding
YRKRGVGV	no binding
VRKGGSGV	binds
DGGGASSA	no binding
YTAGSDGA	no binding
SEARSDAD	no binding
VEGGGDVY	no binding
VAEKGDGV	no binding
